This is an account of results in PubChem BioAssay (EPA / NIEHS).

Results filed as inconclusive are left out. Where a structure was tested more than once in an assay, its records may differ in their call. Calls of active or inactive are those of the source. Rule for the calls, unless noted: active = hit-call score of the fitted dose curve at least 0.9, where 1 is the maximum; inactive = score below 0.9.

Estrogen receptor (Homo sapiens), sequence (P03372 whole entry, looked up): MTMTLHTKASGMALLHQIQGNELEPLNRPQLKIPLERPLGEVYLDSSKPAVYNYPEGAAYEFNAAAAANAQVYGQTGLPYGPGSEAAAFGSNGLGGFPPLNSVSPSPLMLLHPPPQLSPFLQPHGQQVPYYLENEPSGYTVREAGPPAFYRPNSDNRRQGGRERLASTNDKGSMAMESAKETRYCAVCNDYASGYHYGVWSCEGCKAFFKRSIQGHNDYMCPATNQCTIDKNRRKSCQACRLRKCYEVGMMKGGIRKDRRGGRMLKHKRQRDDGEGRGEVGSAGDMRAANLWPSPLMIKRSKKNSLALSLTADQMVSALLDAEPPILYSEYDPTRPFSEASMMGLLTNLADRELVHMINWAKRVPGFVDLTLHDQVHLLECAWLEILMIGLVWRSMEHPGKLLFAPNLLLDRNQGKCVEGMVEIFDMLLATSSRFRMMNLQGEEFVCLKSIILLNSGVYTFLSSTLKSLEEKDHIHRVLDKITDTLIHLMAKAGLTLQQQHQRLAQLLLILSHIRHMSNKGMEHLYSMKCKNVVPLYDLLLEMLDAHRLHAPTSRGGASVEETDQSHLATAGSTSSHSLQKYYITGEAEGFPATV

Tested on in one experiment: not listed separately
Nature of the experiment: CCTE_Shafer_MEA_acute_cross_correlation_HWHM: CCTE's Neural Acute Assay for Cross Correlation at Half Width at Half Maximum, Shafer Lab (AID 2284026).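 For outcome: spontaneous network firing of rat primary cortical neurons on multiwell microelectrode arrays.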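 Note: percent change per well from pre-dose baseline in spike cross-correlogram half width; hits are a decrease in cross-correlogram half width relative to DMSO.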 The procedure, abridged: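 Per-well percent change in cross-correlogram half width at half maximum, derived from 40-min recordings before and after compound (0.03-40 uM) at 37 C. Cultures were rat cortical neurons, DIV 13 or 15, with adaptive spike detection at 8x rms.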
Consider `O=P(OC(CCl)CCl)(OC(CCl)CCl)OC(CCl)CCl`, for which the AC50 is 23.5 µM (active) and the outcome was inactive.
For `CC(C)=CCCC(C)=CC=O`, the outcome was inactive.
Consider `CCCCCCCCCCCCc1ccccc1`, for which the call was inactive.
As for `Cn1c(=O)c2c(ncn2C)n(C)c1=O`, the compound was called inactive.
On the same count and under the same terms, the result for `CCC(C)(C)C(=O)O[C@H]1C[C@@H](C)C=C2C=C[C@H](C)[C@H](CC[C@@H]3C[C@@H](O)CC(=O)O3)[C@H]21` reads “inactive”.
As to `Cn1cnc([N+](=O)[O-])c1Sc1ncnc2nc[nH]c12`, the result was inactive.

Tested on in a further experiment: not listed separately
Nature of the experiment: CCTE_Shafer_MEA_acute_synchrony_index: CCTE's Neural Acute Assay for Synchrony, Shafer Lab (AID 2284027).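 Note: network synchrony index of spontaneous spiking in primary rat cortical neurons on MEAs; fitted for loss of signal so actives lower synchrony relative to DMSO.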 The procedure, abridged:
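The synchrony index is taken as percent change per well between a 40 min baseline and a 40 min recording with compound (0.03–40 uM), at 37C. Rat cortical cultures on multiwell MEAs at DIV 13 or 15, spike threshold 8× rms noise.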
Consider `O=P(OC(CCl)CCl)(OC(CCl)CCl)OC(CCl)CCl`, for which the AC50 is 23 µM (active) and the call was inactive.
In the case of `CC(C)=CCCC(C)=CC=O`, the compound was classed as inactive.
Turning to `CCCCCCCCCCCCc1ccccc1`, the compound was called inactive.
Take `Cn1c(=O)c2c(ncn2C)n(C)c1=O`: the compound was called inactive.
For the compound `CCC(C)(C)C(=O)O[C@H]1C[C@@H](C)C=C2C=C[C@H](C)[C@H](CC[C@@H]3C[C@@H](O)CC(=O)O3)[C@H]21`, the call was inactive.
Take `Cn1cnc([N+](=O)[O-])c1Sc1ncnc2nc[nH]c12`: the call was inactive.

The target of another experiment is Estrogen receptor (Homo sapiens) (UniProt P03372). Briefly: CCTE_Deisenroth_AIME_384WELL_LUC_Active: CCTE's 384-well Estrogen Receptor Transactivation Assay with AIME metabolic competence (ERTA luciferase; metabolism positive), Deisenroth Lab (AID 2284030; active = hit-call score of the fitted dose curve at least 0.9, where 1 is the maximum). In a few lines:
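VM7Luc4E2 breast cells were given, for 24 hours, medium pre-incubated for 2 hours with parent chemical (0.002-200 uM, 10 concentrations) and alginate-encapsulated phenobarbital/beta-naphthoflavone-induced rat hepatic S9. Luciferase gain of signal was fitted against 17beta-estradiol; n=4 or more.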
For the compound `CC(C)CCO`, the compound was called inactive.
Turning to `C=CC(=C)CCC=C(C)C`, the outcome was inactive.
With `Cc1ccc(N)cc1O`, the compound was called inactive.
For the compound `Nc1ccc(Nc2ccccc2)cc1`, the AC50 was 114 µM (active).
With `O=c1[nH]c2ccc(S(=O)CCN3CCC(Cc4ccc(F)cc4)CC3)cc2o1` (configuration not stated), the compound was called inactive.

Tested on in the next experiment: not listed separately
Briefly: CCTE_Shafer_MEA_dev_per_burst_spike_percent: CCTE's Neural Network Formation Assay for Percent of Spikes in a Burst, Shafer Lab (AID 2284032).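 For AC50: fitted as a decrease in burst spike percentage below DMSO baseline.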 In a few lines:
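Value is trapezoidal AUC over recordings on days 5, 7, 9 and 12 of the well-mean fraction of spikes falling in single-electrode bursts; rat cortical cultures exposed continuously from plating, treatment renewed DIV 5 and 9, fitted downward against DMSO.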
`O=P(OC(CCl)CCl)(OC(CCl)CCl)OC(CCl)CCl`: the outcome was inactive.
The same measure, in the same setting: the result for `NC(=O)NO` reads “inactive”.
As for `Cn1c(=O)c2c(ncn2C)n(C)c1=O`, the result was inactive.
Consider `CCC(C)(C)C(=O)O[C@H]1C[C@@H](C)C=C2C=C[C@H](C)[C@H](CC[C@@H]3C[C@@H](O)CC(=O)O3)[C@H]21`, for which the AC50 was 2.74 µM (active).
Consider `Nc1nc2ncc(CNc3ccc(C(=O)N[C@@H](CCC(=O)O)C(=O)O)cc3)nc2c(=O)[nH]1`, for which the outcome was inactive.
In the case of `CNCc1ccc(NC(=O)c2c[nH]c3c2C(=O)CCC3)cc1`, the concentration at half-maximal activity (AC50) is 1.98 µM (active).

Tested on in a further experiment: not listed separately
Briefly: CCTE_Deisenroth_AIME_384WELL_CTox_Active: Cytotoxicity Assessment (CTOX) in CCTE's 384-well Estrogen Receptor Transactivation Assay with AIME metabolic competence (metabolism positive), Deisenroth Lab (AID 2284037; active = hit-call score of the fitted dose curve at least 0.9, where 1 is the maximum;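 note: chemicals first conditioned 2 h by alginate-bound induced rat liver S9 before cells; activity means signal loss indicating cell death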). In a few lines: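 VM7Luc4E2 breast cells received medium pre-incubated 2 h with chemical over alginate microspheres holding induced male Sprague Dawley rat liver S9; viability read 24 h later by protease-substrate fluorescence. Loss of signal, bidirectional fit, 0.002–200 uM.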
On to `CCOCCOCCOCCO`, for which the outcome was inactive.
The same measure, in the same setting: the result for `Cn1c(=O)c2c(ncn2C)n(C)c1=O` reads “inactive”.
On to `CC1=CC(=O)CC(C)(C)C1`, for which the outcome was inactive.
Still for that read-out and setting: with `CC(C)=CCC/C(C)=C\CO` the entry was “inactive”.
Regarding `CC(C)CCCCCCCOC(=O)CCCCC(=O)OCCCCCCCC(C)C`, the call was inactive.
With `Nc1ccc(Nc2ccccc2)cc1`, the result was inactive.
On to `CNCc1ccc(NC(=O)c2c[nH]c3c2C(=O)CCC3)cc1`, for which the compound was called inactive.
